Reference: the supplement of paper PMC6522484
± gives the standard deviation of the averaged measurements.

Key:
DLD1 [1] = assay: cell viability (CellTiter-Glo) relative to plate median (fraction of plate median); higher = more viable cells; conditions: 5 µM; treatment time 24 h; reporter: 7TFP
Procedure, shortened: (§1)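 On parallel plates, a Tecan F500 reader recorded either firefly luciferase or CellTiterGlo luminescence. The plates held colorectal cancer cells stably transduced with lentiviral TCF/Wnt firefly luciferase reporters (7TFP or TCF4/Wnt), seeded in 384-well format and treated 24 h later with library compounds at a final 5 µM for 24 h. Per-well signals were normalised to the plate median (webcellHTS2, additive, no log transformation), and two independent replicates were averaged.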

HCT116 = assay: as above; conditions: 5 µM; treatment time 24 h; reporter: TCF4/Wnt
Procedure, shortened: as §1

SW480 [2] = assay: as above; conditions: 5 µM; treatment time 24 h; reporter: 7TFP
Procedure, shortened: as §1

DLD1 [3] = assay: TCF/Wnt firefly luciferase reporter signal relative to plate median (fraction of plate median); higher = higher Wnt reporter signal; conditions: 5 µM; treatment time 24 h; reporter: 7TFP
Procedure, shortened: as §1

SW480 [4] = assay: as above; conditions: 5 µM; treatment time 24 h; reporter: 7TFP
Procedure, shortened: as §1

SMILES: COC(=O)CC[C@@H](C)[C@H]1CC[C@H]2[C@@H]3CC[C@@H]4C[C@H](O)CC[C@]4(C)[C@H]3C[C@H](O)[C@]12C
- cell viability (DLD1 [1]): 0.964 ± 0.065
- cell viability (HCT116): 1.02 ± 0.097
- cell viability (SW480 [2]): 0.944 ± 0.018
- TCF/Wnt firefly luciferase reporter signal (DLD1 [3]): 0.955 ± 0.079
- TCF/Wnt firefly luciferase reporter signal (SW480 [4]): 0.875 ± 0.061

SMILES: Cc1nnc(NS(=O)(=O)c2ccc(N)cc2)s1
- cell viability (DLD1 [1]): 1.01 ± 0.016
- cell viability (HCT116): 1.04 ± 0.028
- cell viability (SW480 [2]): 1.01 ± 0.15
- TCF/Wnt firefly luciferase reporter signal (DLD1 [3]): 0.957 ± 0.04
- TCF/Wnt firefly luciferase reporter signal (SW480 [4]): 0.981 ± 0.056

SMILES: C=CCSCC=C
- cell viability (DLD1 [1]): 0.9785 ± 0.0078
- cell viability (HCT116): 0.967 ± 0.047
- cell viability (SW480 [2]): 0.98 ± 0.029
- TCF/Wnt firefly luciferase reporter signal (DLD1 [3]): 0.959 ± 0.015
- TCF/Wnt firefly luciferase reporter signal (SW480 [4]): 0.95 ± 0.05

SMILES: Cc1onc(-c2ccccc2)c1C(=O)N[C@@H]1C(=O)N2[C@@H]1SC(C)(C)[C@@H]2C(=O)O
- cell viability (DLD1 [1]): 0.978 ± 0.032
- cell viability (HCT116): 0.891 ± 0.1
- cell viability (SW480 [2]): 0.978 ± 0.0014
- TCF/Wnt firefly luciferase reporter signal (DLD1 [3]): 1.21 ± 0.071
- TCF/Wnt firefly luciferase reporter signal (SW480 [4]): 1.11 ± 0.028

SMILES: C[C@]12CC[C@@H]3c4ccc(OS(=O)(=O)O)cc4CC[C@H]3[C@@H]1CCC2=O
- cell viability (DLD1 [1]): 1.03 ± 0.035
- cell viability (HCT116): 1.12 ± 0.014
- cell viability (SW480 [2]): 1 ± 0.014
- TCF/Wnt firefly luciferase reporter signal (DLD1 [3]): 1.24 ± 0.21
- TCF/Wnt firefly luciferase reporter signal (SW480 [4]): 1.23 ± 0.028

SMILES: N[C@H]1Cc2ccc(cc2)C(=O)[C@@H]2C[C@@H](O)CN2C1=O [cyclo(4-hydroxyprolyl-phenylalanyl)]
- cell viability (DLD1 [1]): 0.951 ± 0.023
- cell viability (HCT116): 0.907 ± 0.16
- cell viability (SW480 [2]): 0.956 ± 0.016
- TCF/Wnt firefly luciferase reporter signal (DLD1 [3]): 0.915 ± 0.18
- TCF/Wnt firefly luciferase reporter signal (SW480 [4]): 1.03 ± 0.028

SMILES: Oc1c(Br)cc(Br)c2cccnc12
- cell viability (DLD1 [1]): 1.02 ± 0.021
- cell viability (HCT116): 1.07 ± 0.071
- cell viability (SW480 [2]): 0.965 ± 0.064
- TCF/Wnt firefly luciferase reporter signal (DLD1 [3]): 1.24 ± 0.014
- TCF/Wnt firefly luciferase reporter signal (SW480 [4]): 1.12 ± 0.028

SMILES: O=c1ccn([C@@H]2O[C@H](COP(=O)(O)OP(=O)(O)OP(=O)(O)O)[C@@H](O)[C@H]2O)c(=O)[nH]1
- cell viability (DLD1 [1]): 0.986 ± 0.091
- cell viability (HCT116): 0.89 ± 0.016
- cell viability (SW480 [2]): 1.04 ± 0.064
- TCF/Wnt firefly luciferase reporter signal (DLD1 [3]): 0.921 ± 0.27
- TCF/Wnt firefly luciferase reporter signal (SW480 [4]): 0.958 ± 0.14

SMILES: CCCC(C(=O)OCCN(CC)CC)(c1ccccc1)c1ccccc1
- cell viability (DLD1 [1]): 1.03 ± 0.098
- cell viability (HCT116): 0.972 ± 0.04
- cell viability (SW480 [2]): 1.03 ± 0.028
- TCF/Wnt firefly luciferase reporter signal (DLD1 [3]): 1.22 ± 0.22
- TCF/Wnt firefly luciferase reporter signal (SW480 [4]): 1.06

SMILES: O=C(OC[C@H]1O[C@@H](OC(=O)c2cc(O)c(O)c(OC(=O)c3cc(O)c(O)c(O)c3)c2)[C@H](OC(=O)c2cc(O)c(O)c(OC(=O)c3cc(O)c(O)c(O)c3)c2)[C@@H](OC(=O)c2cc(O)c(O)c(OC(=O)c3cc(O)c(O)c(O)c3)c2)[C@@H]1OC(=O)c1cc(O)c(O)c(OC(=O)c2cc(O)c(O)c(O)c2)c1)c1cc(O)c(O)c(OC(=O)c2cc(O)c(O)c(O)c2)c1
- cell viability (DLD1 [1]): 1.025 ± 0.0071
- cell viability (HCT116): 0.915 ± 0.04
- cell viability (SW480 [2]): 1 ± 0.05
- TCF/Wnt firefly luciferase reporter signal (DLD1 [3]): 0.794 ± 0.055
- TCF/Wnt firefly luciferase reporter signal (SW480 [4]): 0.913 ± 0.047

SMILES: CC[C@H]1OC(=O)C[C@@H](O)[C@H](C)[C@@H](O[C@@H]2O[C@H](C)[C@@H](O)[C@H](N(C)C)[C@H]2O)[C@@H](CCN2C[C@H](C)C[C@H](C)C2)C[C@@H](C)C(=O)/C=C/C(C)=C/[C@@H]1CO[C@@H]1O[C@H](C)[C@@H](O)[C@@H](OC)[C@H]1OC
- cell viability (DLD1 [1]): 0.981 ± 0.041
- cell viability (HCT116): 1.1 ± 0.05
- cell viability (SW480 [2]): 0.972 ± 0.021
- TCF/Wnt firefly luciferase reporter signal (DLD1 [3]): 1.02 ± 0.077
- TCF/Wnt firefly luciferase reporter signal (SW480 [4]): 1.09 ± 0.064

SMILES: O=c1cc(-c2ccc(O)cc2)oc2cc(O)cc(O)c12
- cell viability (DLD1 [1]): 0.982 ± 0.026
- cell viability (HCT116): 1.07 ± 0.028
- cell viability (SW480 [2]): 1.02 ± 0.014
- TCF/Wnt firefly luciferase reporter signal (DLD1 [3]): 1.105 ± 0.0071
- TCF/Wnt firefly luciferase reporter signal (SW480 [4]): 1.03 ± 0.05

SMILES: CCOC(=O)CCC(=O)O[C@H]1[C@H](O[C@@H]2[C@@H](C)[C@H](O[C@H]3C[C@@](C)(OC)[C@@H](O)[C@H](C)O3)[C@@H](C)C(=O)O[C@H](CC)[C@@](C)(O)[C@H](O)[C@@H](C)C(=O)[C@H](C)C[C@@]2(C)O)O[C@H](C)C[C@@H]1N(C)C
- cell viability (DLD1 [1]): 1.065 ± 0.0071
- cell viability (HCT116): 1.01 ± 0.096
- cell viability (SW480 [2]): 1.01 ± 0.021
- TCF/Wnt firefly luciferase reporter signal (DLD1 [3]): 1.005 ± 0.0071
- TCF/Wnt firefly luciferase reporter signal (SW480 [4]): 0.94 ± 0.025

SMILES: CC1(C)C=Cc2cc3ccc(=O)oc3cc2O1
- cell viability (DLD1 [1]): 0.979 ± 0.087
- cell viability (HCT116): 1 ± 0.043
- cell viability (SW480 [2]): 1.04 ± 0.042
- TCF/Wnt firefly luciferase reporter signal (DLD1 [3]): 1.21 ± 0.13
- TCF/Wnt firefly luciferase reporter signal (SW480 [4]): 1.165 ± 0.0071
